# Bioassay records from PubChem BioAssay.
# Shown are actives, neighbours in structure and some others; about 2.7% of the full set was active somewhere.
# A549 tox-1 – A549 cytotoxicity, counter-screen for Nrf2 inhibitors; A549 ARE-Fluc cells, CellTiter-Fluor viability, 18-24 h; Potency, µM (top dose mostly 46 µM), without a hit: at the top dose activity change, negative = cytotoxicity, hits mostly inhibitors; hit rate 0.16% among 390,000; AID 504648; note: potency is the fitted concentration of half-maximal effect; % is set by controls: 0 for no effect and ±100 for the full control effect
#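 A549 ARE_Fluc cells in 5% FBS OPTI-MEM were exposed to compounds in concentration-response for 18-24 h at 37 deg C. Viability was read by CellTiter-Fluor fluorescence (Ex 405/Em 525) after 30 min, before the luciferase read.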
# Nrf2 activator – activates Nrf2 signaling; AREc32 ARE-luciferase reporter (MCF7-derived line), luminescence, 24 h; Potency, µM (highest dose often 46.1 µM), for inactives: at the top dose activation, hits mostly activators; hit rate 0.31% among 410,000; AID 624171; note: potency is the fitted concentration of half-maximal effect; % of control where 0% means no effect; nearly all actives have a fitted effect of over 65% in size
#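 ARE-driven firefly luciferase activity in AREc32 cells measured after a 24 hr compound exposure at 37 deg C, using Steady-Glo reagent and a 30 min room-temperature hold.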
# LDHA inh – LDHA (human) enzyme inhibition; AID 1347041; purified LDHA, NADH/diaphorase-resazurin fluorescence; stronger effect = lower value; activity change, % (values are at about 110 or 230 µM); hit rate 0.15% among 480,000; P00338; in the data active = activity change below about -30%; inconclusive = mostly about -25% to -30%;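 note: plate controls were DMSO wells for no effect and wells without enzyme for full effect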
#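 Human LDH5 at 2 nM final in Tris HCl pH 7.4 with 0.06 mM NADH and 0.2 mM pyruvate, reacted 5 minutes at room temperature. Remaining NADH coupled via diaphorase/resazurin; resorufin fluorescence read at 0 and 20 minutes, normalized to enzyme-free and DMSO wells.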
# Nrf2 inh – blocks Nrf2 signaling. A549 ARE-Fluc reporter, luciferase luminescence, 18-24 h. Potency, µM (series often up to 46 µM), without a hit: at the highest dose activity change, negative = inhibition, usual class: inhibitors. hit rate 2.1% among 360,000. AID 504444; note: potency is the fitted concentration of half-maximal effect; % is set by controls: 0 for no effect and ±100 for the full control effect; nearly all actives have a fitted effect of over 60% in size
#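 A549 ARE_Fluc cells, 5000/well, 5% FBS OPTI-MEM; compounds in dose-response, 18-24 h at 37 °C/5% CO2; CellTiter-Fluor viability read (Ex 405/Em 525), then BugLite luciferase luminescence = Nrf2 activity.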
# 12-LOX inh – blocks human arachidonate 12S-lipoxygenase; P18054; purified 12hLO, xylenol orange hydroperoxide absorbance; Potency, µM (series often up to 108 µM), inactives show at the highest dose activity change, negative = inhibition, hits mostly inhibitors; hit rate 1.1% among 580,000; note: potency is the fitted concentration of half-maximal effect; % is set by controls: 0 for no effect and ±100 for the full control effect
# Target sequence (P18054 whole entry, looked up): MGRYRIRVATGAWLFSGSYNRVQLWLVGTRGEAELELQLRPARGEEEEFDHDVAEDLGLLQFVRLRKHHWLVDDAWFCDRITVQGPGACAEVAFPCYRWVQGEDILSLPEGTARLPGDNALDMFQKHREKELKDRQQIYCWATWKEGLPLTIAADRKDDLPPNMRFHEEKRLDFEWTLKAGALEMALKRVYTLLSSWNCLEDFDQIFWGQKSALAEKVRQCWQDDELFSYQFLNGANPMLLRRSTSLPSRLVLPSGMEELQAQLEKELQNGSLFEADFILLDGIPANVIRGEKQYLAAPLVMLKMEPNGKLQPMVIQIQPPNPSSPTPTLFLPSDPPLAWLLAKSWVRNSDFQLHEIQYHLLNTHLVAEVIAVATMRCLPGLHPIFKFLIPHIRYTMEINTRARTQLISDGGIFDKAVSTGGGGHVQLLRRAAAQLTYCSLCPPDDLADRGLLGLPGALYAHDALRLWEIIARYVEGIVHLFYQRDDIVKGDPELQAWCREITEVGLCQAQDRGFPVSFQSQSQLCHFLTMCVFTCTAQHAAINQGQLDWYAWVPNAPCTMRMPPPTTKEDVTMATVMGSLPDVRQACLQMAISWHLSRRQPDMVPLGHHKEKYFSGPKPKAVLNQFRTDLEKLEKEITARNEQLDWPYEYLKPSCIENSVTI
#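 Hydroperoxide product was detected by ferrous iron/xylenol orange as the 573 to 405 nm absorbance ratio. Arachidonic acid at 40 uM (final) was turned over for 30 min at room temperature by 150 nM human 12hLO, pH 7.0 Hepes buffer, after 15 min compound preincubation.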
# ERG-DNA inh – ERG Ets/DNA interaction inhibition; AID 624246; fluorescence polarization, His-ERG Ets domain / labelled DNA; Potency, µM (titrated, usually from 76.9 µM), for the others: at the top dose FP activity, negative = inhibition, actives largely listed as inhibitors; hit rate 0.028% among 370,000; active = well fitted inhibition curve with a large enough effect in the polarisation, with a control signal flat; inconclusive = small, poorly fitted or top-dose-only effect, or effect the other way, or a change in a side signal; inactive = no such curve, though single readings can be large or run the other way; the % refers to the polarisation;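 note: polarization taken with two DNA probes labelled with fluorescein and Texas red; potency is the fitted concentration of half-maximal effect; % of control where 0% means no effect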
#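 His-tagged ERG Ets domain (1 uM in the protein solution; 300mM KCl, 50mM Tris-HCl, 1mM EDTA, 1mM DTT, pH 7.5) received compound, then a probe mix of 5 nM fluorescein-DNA and 100nM Texas-615-DNA. Fluorescence polarization was read for both dyes.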
# FLuc enzyme inh – blocks purified firefly luciferase in Nrf2 counterscreen. shares compounds with Nrf2 inh. purified firefly luciferase, luminescence inhibition. Potency, µM (doses to about 57.5 µM), without a hit: top-dose activity change, negative = inhibition, usual class: inhibitors. hit rate 4% among 1,400; note: potency is the fitted concentration of half-maximal effect; % is set by controls: 0 for no effect and ±100 for the full control effect; nearly all actives have a fitted effect of over 65% in size
# A549 tox-2 – counter-screen for Nrf2 inhibitors: cytotoxicity in A549 ARE cells | AID 720523 | hit rate 2% among 1,400 | shares compounds with Nrf2 inh | A549 ARE-Fluc cells, cytotoxicity counterscreen | Potency, µM (titrated, usually from 46.1 µM), without a hit: top-dose activity change, negative = cytotoxicity, usual class: inhibitors;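 note: potency is the fitted concentration of half-maximal effect; cells exposed to compounds for 18 to 24 hours; % is set by controls: 0 for no effect and ±100 for the full control effect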
# Nrf2 ARE inh – Nrf2 inhibition confirmed, A549 ARE-luciferase | AID 720524 | hit rate 74% among 1,400 | Potency, µM (top dose mostly 46.1 µM), for inactives: top-dose activity change, negative = inhibition, usual class: inhibitors | shares compounds with Nrf2 inh | A549 ARE-firefly luciferase reporter, luminescence; note: potency is the fitted concentration of half-maximal effect; % is set by controls: 0 for no effect and ±100 for the full control effect; nearly all actives have a fitted effect of over 65% in size
# The depositor's hits bear a star; i = inactive; ? = inconclusive; nt = no result given; [ ] = another dose, or the depositor's remark. Unless noted, calls come from the whole dose curve; as a rule, active = well fitted curve in the direction sought with a large enough effect; inconclusive = small, poorly fitted or top-dose-only effect, or another doubt; inactive = no such curve, though single readings can be large; an effect the other way counts as inactive or inconclusive.
SMILES,A549 tox-1,Nrf2 activator,LDHA inh,Nrf2 inh,12-LOX inh,ERG-DNA inh,FLuc enzyme inh,A549 tox-2,Nrf2 ARE inh
C[C@@H]1C[C@H](C)CN(C(C(=O)O)c2cn(Cc3ccccc3)c3cc(C(=O)O)ccc23)C1 (some centres not stated),nt,nt,-1,nt,?,nt,nt,nt,nt
COc1ccc(OC)c(NC(=O)c2cc(=O)[nH]c3ccccc23)c1,nt,nt,4,nt,?,nt,nt,nt,nt
O=C(CN1C(=O)c2ccccc2S1(=O)=O)c1ccc2c(c1)OCCCO2,-2%,-2%,-9,0.18µM*,i,6%,1%,-8%,8.2µM*
CCN(CC)c1ccc(C(=C2C=CC(=[N+](CC)CC)C=C2)c2ccccc2)cc1,9.2µM*,-3%,14,1.3µM*,22µM*,nt,21µM*,6.5µM*,0.73µM*
O=S(=O)(c1ccc(=S)[nH]c1)N1CCCCC1,11%,0%,-13,6%,99%,13%,nt,nt,nt
C[C@@H]1C[C@H]2[C@@H]3CCC4=CC(=O)C=C[C@]4(C)[C@@]3(F)[C@@H](O)C[C@]2(C)[C@H]1C(=O)CO,-1%,-1%,-13,0.018µM*,-9%,16%,3%,-15%,0.015µM*
CC1(C)CC2CC(C)(CN2S(=O)(=O)c2ccc(C(=O)Nc3cccc(S(=O)(=O)N4CCOCC4)c3)cc2)C1 (configuration not stated),-2%,0%,-4,2.3µM*,-1%,6%,-1%,-4%,2.1µM*
Cc1cnc(C(=O)NCCc2c[nH]c3ccccc23)cn1,nt,nt,-10,nt,-18%,nt,nt,nt,nt
O=C(Nc1ccccc1)N1CCN(Cc2ccc(Cl)cc2)CC1,-2%,3%,-7,0%,?,2%,nt,nt,nt
c1nc(NCC2CCCO2)c2[nH]cnc2n1 (configuration not stated),-15%,0%,-9,nt,21%,4%,nt,nt,nt
COC(=O)C12OCC34C(CC5C(C)=C(O)C(=O)CC5(C)C3C(O)C1O)OC(=O)C(OC(=O)C=C(C)C)C24 (configuration not stated),?,-1%,-3,0.016µM*,14%,1%,2%,?,0.012µM*
Cc1ccc(-c2csc(-c3nc(-c4cc(C)ccc4C)cs3)n2)cc1,nt,nt,1,nt,-35%,nt,nt,nt,nt
CC(C)NC(=O)Nc1c(NC2CCCCC2)c2ccccc2oc1=O,nt,nt,0,nt,-9%,nt,nt,nt,nt
Cc1cc(C)c(C(N)=O)c(SCC(=O)c2cc(C)n(-c3cc(C)on3)c2C)n1,-12%,0%,-2,2.3µM*,?,-7%,-1%,-8%,?
Cc1cc(C)c2nc(NNC(=O)c3ccc(S(=O)(=O)N4CCCC(C)C4)cc3)sc2c1 (configuration not stated),?,-1%,-12,4.1µM*,5.6µM*,-9%,-1%,-19%,6.5µM*
N=c1c2c(n(Cc3ccccc3)c3c1CCC3)CCC2,?,-1%,-6,1.5µM*,36%,-5%,-1%,-4%,?
COc1cc(/C=C2\COC/C(=C\c3cc(OC)c(OC)c(OC)c3)C2=O)cc(OC)c1OC,9%,-3%,3,5.8µM*,141%,13%,-1%,2%,0.12µM*
COc1ccc2cc(C(=O)NC3CCN(C(C)=O)CC3)[nH]c2c1,nt,nt,5,nt,-3%,nt,nt,nt,nt
CCOc1ccc(-n2c(-c3ccccc3)c[n+]3c2CCC3)cc1,-6%,0%,-5,2.3µM*,-1%,-5%,1%,-10%,16µM*
COc1ccc([C@H]2CC(=O)C=C(c3ccnc4ccc(Cl)cc34)C2)cc1,-21%,0%,2,7.3µM*,-17%,-4%,2%,-16%,8.2µM*
Cc1ccc(-c2cn(-c3ccccc3)c3[n+]2CCCS3)cc1,?,0%,-3,4.6µM*,11%,-8%,2%,-5%,6.5µM*
CCOc1ccc(N2CSC3=C(C#N)C(c4ccco4)CC(=O)N3C2)cc1 (configuration not stated),-7%[1.84 µM],0%,1,1%,?,8%,nt,nt,nt
CCc1ccccc1-n1nnc(-c2nsc(NC(=O)c3ccc(C)c(C)c3)n2)c1C,-4%,-1%,-20,8.2µM*,-14%,-2%,-14%,-21%,21µM*
COC(=O)c1c(C)oc2ccc(N(C(=O)c3ccncc3)S(=O)(=O)c3cc(C)c(C)cc3C)cc12,-15%,-1%,-1,9.2µM*,-26%,4%,-10%,-21%,10µM*
O=C(COc1ccc(Cl)cc1Cl)NCc1ccco1,7%,6%,-5,11%,?,-1%,nt,nt,nt
SMILES,A549 tox-1,Nrf2 activator,LDHA inh,Nrf2 inh,12-LOX inh,ERG-DNA inh,FLuc enzyme inh,A549 tox-2,Nrf2 ARE inh
COc1ccc(NC(=O)c2ncoc2-c2cccc(C)c2)c(OC)c1,nt,nt,-12,nt,?,nt,nt,nt,nt
CN1CCC(N(C)CCN(C)C(=O)Nc2ccccc2C(F)(F)F)CC1,nt,nt,9,nt,-1%,nt,nt,nt,nt
O=C(CCCc1nc(-c2ccc(Cl)cc2)no1)NC1CCCC1,-17%,-1%,-6,4.1µM*,-1%,4%,2%,-4%,5.2µM*
COCCn1c(C)cc(C(=O)COC(=O)c2ccc([N+](=O)[O-])o2)c1C,-4%,?,0,16%,-49%,1%,nt,nt,nt
COc1ccc(-c2csc(NC(=O)c3ccc(S(=O)(=O)N4CCc5ccccc5C4)cc3)n2)cc1,-11%,1%,-3,5.2µM*,2%,2%,4%,0%,-27%
COc1ccc(NC(=O)COc2ccc(N(C)S(=O)(=O)c3ccc(Cl)cc3)cc2)cc1OC,-9%,2%,-1,9.2µM*,-34%,nt,3%,-11%,6.5µM*
Cc1ccc(S(=O)(=O)c2c(N)n(Cc3ccco3)c3nc4ccccc4nc23)cc1C,?,2%,-5,?,-4%,0%,nt,nt,nt
Clc1ccc(C2C=C(c3ccccc3)Nc3ncnn32)c(Cl)c1 (configuration not stated),nt,nt,-5,nt,?,nt,nt,nt,nt
O=C(NCc1ccc2c(c1)OCO2)c1ccc2c(=O)n(C3CCCC3)c(=O)[nH]c2c1,?,4%,-15,8.2µM*,0%,8%,0%,-9%,0.23µM*
O=C(/C=C/c1ccc(S(=O)(=O)N2CCOCC2)cc1)N1CCN(c2ccccc2)CC1,1%,-1%,-7,5.8µM*,6%,16%,1%,0%,?
O=C(C[n+]1c(Cl)ccc2ccccc21)c1ccc2ccccc2c1,nt,nt,1,nt,nt,nt,nt,nt,nt
